Measured values from PubChem BioAssay AID2796 (The Scripps Research Institute Molecular Screening Center, 2010).
About 8,000 (2.5%) of roughly 320,000 compounds were called active. Rule as the data show it: active = activation above about 47%; inactive = the rest. Shown is part of a subset that was picked to be rich in actives.

These compounds were tested against Aryl hydrocarbon receptor (Homo sapiens) (UniProt P35869) (assay: AHR activators, primary screen, cell-based, luminescence, luciferase reporter, human (AID 2796;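 also: 0% = vehicle wells and 100% = reference agonist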)). Conditions: AHR-responsive luciferase reporter cells, at 5 µM, hits give high values.
Aryl hydrocarbon receptor (Homo sapiens), sequence (P35869 whole entry, looked up): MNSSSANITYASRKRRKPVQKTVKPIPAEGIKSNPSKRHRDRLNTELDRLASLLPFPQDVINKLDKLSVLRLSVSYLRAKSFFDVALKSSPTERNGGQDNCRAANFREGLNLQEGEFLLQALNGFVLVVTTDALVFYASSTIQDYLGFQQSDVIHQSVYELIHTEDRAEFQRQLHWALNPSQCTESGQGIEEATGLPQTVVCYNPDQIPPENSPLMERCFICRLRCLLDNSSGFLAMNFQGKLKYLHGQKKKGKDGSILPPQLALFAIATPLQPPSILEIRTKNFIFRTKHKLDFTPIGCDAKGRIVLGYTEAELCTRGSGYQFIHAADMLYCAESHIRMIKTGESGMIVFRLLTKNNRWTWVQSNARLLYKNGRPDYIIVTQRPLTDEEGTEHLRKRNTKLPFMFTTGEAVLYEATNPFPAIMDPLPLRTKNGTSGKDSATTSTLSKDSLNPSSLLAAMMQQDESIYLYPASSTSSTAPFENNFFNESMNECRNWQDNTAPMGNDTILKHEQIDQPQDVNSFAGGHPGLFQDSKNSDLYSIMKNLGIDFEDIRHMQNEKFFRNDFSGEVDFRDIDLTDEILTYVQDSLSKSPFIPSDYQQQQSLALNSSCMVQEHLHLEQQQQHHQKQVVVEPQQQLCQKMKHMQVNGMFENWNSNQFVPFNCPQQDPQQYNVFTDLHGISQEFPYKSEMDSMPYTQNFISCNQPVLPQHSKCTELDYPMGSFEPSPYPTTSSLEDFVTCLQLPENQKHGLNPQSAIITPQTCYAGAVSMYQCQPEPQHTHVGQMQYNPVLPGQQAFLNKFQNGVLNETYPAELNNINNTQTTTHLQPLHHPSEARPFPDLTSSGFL

Compound | activation
CNC(=O)c1ccc2nc(NC(C)=O)sc2c1 | 84.2% (active)
Cc1ccc(S(=O)(=O)NC(C)C(=O)NCc2ccc(Cl)cc2)cc1 (centres undefined) | 0.98% (inactive)
CN(C)S(=O)(=O)c1ccc(NC(=O)COC(=O)c2n[nH]c3ccccc23)cc1 | 6.56% (inactive)
Fc1ccccc1OCCSc1nc2ccccc2o1 | -9.22% (inactive)
CC(Sc1nnc(C2CC2)n1C1CC1)C(=O)Nc1ccc(C(N)=O)cc1 (centres undefined) | -0.58% (inactive)
COC(=O)c1ccc(C(=O)NC2CC(C)(C)Cc3c2cnn3-c2ccc(F)cc2)nc1 (centres undefined) | -1.69% (inactive)
COc1ccc(CCNc2nc(C)cc(C)n2)cc1OC | 4.65% (inactive)
Cn1cccc1C(=O)OCC(=O)NCCc1ccccc1 | 7.54% (inactive)
CC(C)(C)C1CCC(=NNC(=O)c2ccc(Br)o2)CC1 (centres undefined) | 9.69% (inactive)
Cc1cccc(NC(=O)N(Cc2cc3cc(C)cc(C)c3[nH]c2=O)CC2COCCO2)c1 (centres undefined) | 59.6% (active)
CN1CCN(S(=O)(=O)c2cccc(C(=O)Nc3sccc3C#N)c2)CC1 | 3.96% (inactive)
CC1(C)C(C=C(Cl)Cl)C1C(=O)NC(O)C(=O)c1ccccc1 (centres undefined) | -1.26% (inactive)
Cc1nc(-c2ccccc2)sc1C(=O)/C=C/N(C)C | 3.46% (inactive)
CCN(CC)S(=O)(=O)N1CCC(C(=O)NC(C)CCc2ccccc2)CC1 (centres undefined) | -1.06% (inactive)
Cn1c(=NC(=O)c2ccco2)sc2cccc(F)c21 | 58% (active)
FC(F)(F)c1cccc(NC(=S)Nc2cccc(Cl)c2)c1 | 6.14% (inactive)
CCOC(=O)C1=C(COC(=O)[C@H](C)NS(=O)(=O)c2ccccc2F)NC(=O)NC1C (some centres undefined) | -0.94% (inactive)
NNC(=O)c1oc2nc(-c3ccccc3)cc(-c3ccco3)c2c1N | 76.1% (active)
C=CCc1cccc2cc(C(=O)Nc3ccc(NC(C)=O)cc3)c(=O)oc12 | 16.9% (inactive)
CC(C)c1ccccc1OCC(O)CN(CC(O)COc1cccc2ccccc12)C(C)C (centres undefined) | 5.3% (inactive)
Cn1c(-c2ccc(C(=O)c3ccccc3)s2)nc2ccccc21 | -15% (inactive)
Cc1ccc(CNC(=O)CC2Sc3ccccc3NC2=O)cc1 (centres undefined) | 4% (inactive)
COc1cccc(C(=O)Nc2nnc(S(=O)(=O)N3CCCCC3)s2)c1 | 9.59% (inactive)
O=C(COC(=O)c1ccc(O)cc1O)NNC(=O)c1cccs1 | 0.36% (inactive)

Compound | activation
COCCNc1nc(-c2ccccc2)nc2c1oc1ccccc12 | 88.9% (active)
Cc1cc(NC(=O)/C=C/C(=O)N(c2ccccc2C)C(C(=O)NC2CCCC2)c2ccc(F)cc2)no1 (centres undefined) | 6.2% (inactive)
COc1ccccc1OCc1nc2ccccc2s1 | 45.1% (inactive)
COc1ccc(CCNC(=O)c2ccc(CS(=O)(=O)c3ccc(Br)cc3)o2)cc1OC | 2.36% (inactive)
COc1ccc(C2=Nc3cc(C)ccc3OC2)cc1 | 30.2% (inactive)
CCc1nc2sc(C(=O)O)c(N)c2c2c1CCCC2 | 0.64% (inactive)
C=CCNC(=O)CSc1nc2sc(C)c(C)c2c(=O)[nH]1 | 107% (active)
COCCCNC(=S)N1CCCC(c2nc3cc(C)c(C)cc3[nH]2)C1 (centres undefined) | 12.7% (inactive)
O=C(Nc1ccncc1)c1ccc(Cl)c([N+](=O)[O-])c1 | 0.64% (inactive)
Cc1ccc(C)c(N2CCN(C(=O)CCCn3c(=O)c4cccn4c4cccnc43)CC2)c1 | 6.45% (inactive)
N#CCC(=O)NC(=O)NCC1CC1 | 3.61% (inactive)
Cc1nnc(NCCO)c2ccccc12 | -2.09% (inactive)
C=CCNc1nc(N)c(C(=C(C#N)C#N)c2ccccc2)s1 | 5.13% (inactive)
Cc1ccsc1C(=O)N[C@@H](C)c1nnc2ccccn12 | 1.3% (inactive)
C=CCN(c1ccccc1C(=O)NCC(=O)OCC)S(=O)(=O)c1ccc(C)cc1 | -1.83% (inactive)
COc1ccc(Cc2nnc(NC(=O)c3cc(OC)c(OC)c(OC)c3)s2)cc1OC | 0.25% (inactive)
CC(C)C(=O)Nc1cccc(C(=O)Nc2ccc3c(c2)OCO3)c1 | 56% (active)
Cn1c(SCC(=O)c2ccccc2)ncc(C(=O)Nc2ccc(F)cc2)c1=O | 98.3% (active)
COc1ccccc1-c1nnc(NC(=O)c2cccc(N3C(=O)CCC3=O)c2)o1 | 33.9% (inactive)
COC(=O)Cc1ccc(OCC(=O)Nc2ccc(OC(F)(F)F)cc2)cc1 | 1.97% (inactive)
Cc1ccc2c(Cl)c(C(=O)Nc3nn[nH]n3)sc2c1 | 1.09% (inactive)
C=CC1=C(C(=O)O)N2C(=O)[C@@H](NC(=O)/C(=N\OCC(=O)O)c3csc(N)n3)[C@H]2SC1 | -1.86% (inactive)
O=C(Nc1cc(S(=O)(=O)Nc2ccc(Cl)cc2)ccc1O)c1ccc(F)cc1F | 111% (active)
CCC(C)Sc1nc(C)nc2c1c(=O)n(C)c(=O)n2C (centres undefined) | 54% (active)

Compound | activation
NC(=O)CSc1c[nH]c2ccccc12 | 20.9% (inactive)
CC(C)c1ccc(Nc2ncccc2C#N)cc1 | 56.8% (active)
O=C(NCc1ccncc1)c1ccc(NS(=O)(=O)c2cccc([N+](=O)[O-])c2)cc1 | -0.44% (inactive)
Cc1cc(NC(=O)CCC(=O)N(CC(=O)NCC2CCCO2)c2ccccc2)no1 (centres undefined) | -0.82% (inactive)
NC(=S)N/N=C/c1coc2cc(Cl)ccc2c1=O | 60.2% (active)
COc1cccc(-c2cc(C(=O)N/N=C/c3ccc(OC)c(COC(C)=O)c3)c3ccccc3n2)c1 | 54.1% (active)
CN(CCC1CCOCC1)C(=O)CC1C(=O)NCCN1Cc1cccc(F)c1 (centres undefined) | -2.39% (inactive)
O=C(NCCCNc1ccc([N+](=O)[O-])cc1Cl)c1ccccc1F | -0.83% (inactive)
Cc1cccc(N=C2NN=C(c3c[nH]c4ccccc34)CS2)c1 | 99.4% (active)
CC(C)CNC(=S)NNC(=O)c1nn(C)cc1Cl | -3.07% (inactive)
CN(C)c1ccnc(Nc2ccc(F)cc2)c1C#N | 10.8% (inactive)
COc1ccc(N2C(=O)C3C(C2=O)C(C(=O)c2ccccc2)N2CCCC32)cc1 (centres undefined) | 5.21% (inactive)
Cc1ccc(-c2nnc(-n3nnc4ccccc43)c3ccccc23)cc1 | 1.43% (inactive)
O=C(CSc1cccc2cccnc12)N/N=C/c1cccnc1 | 150% (active)
COc1ccccc1NC(=O)[C@H](COCc1ccccc1)NC(=O)OC(C)(C)C | 13.7% (inactive)
Cc1ccc(-c2noc(CSc3nnnn3-c3ccccc3)n2)cc1 | 8.65% (inactive)
Cc1c(CN2CC[C@@H](N3CCN(c4ccccn4)CC3)[C@H](O)C2)[nH]c2ccc(F)cc12 | 2.27% (inactive)
CCOc1ccc(OCc2cccc(C(=O)N(CC)CC)c2)cc1 | -5.06% (inactive)
Cc1ccc(S(=O)(=O)c2nc(NCCCn3ccnc3)sc2Cl)cc1 | 9.5% (inactive)
Cc1ccc(C(=O)NNC(=O)c2cc3cc4ccccc4nc3s2)cc1 | 64% (active)
Cc1cc(=O)oc2ccc(OCC(=O)O)cc12 | -5.16% (inactive)
O=C(Nc1ccc(NC(=O)c2ccco2)c(Cl)c1)c1cccc([N+](=O)[O-])c1 | 2.52% (inactive)
O=C(NCCc1ccccn1)c1nc(Cn2cc([N+](=O)[O-])cn2)no1 | 0.9% (inactive)
CCc1ccc(NC(=O)C(=O)N/N=C(\C)CC(=O)NCCOC)cc1 | 8.77% (inactive)

Compound | activation
CCn1c2ccccc2c2cc(NC(=O)COC(=O)c3cc(S(=O)(=O)N4CCCCC4)ccc3Cl)ccc21 | 34.2% (inactive)
CCN(CC)c1ccc2cc(C(N)=O)/c(=N\NC(=O)c3ccncc3)oc2c1 | 78% (active)
O=C1Nc2ccc(Br)cc2/C1=N/N=C/C1=C(N2CCOCC2)C(=C\c2ccccc2)/CC1 | 22.3% (inactive)
O=C(C[C@@H]1C/C=C\CCC(=O)OC[C@@H]2CCCN2C1=O)NCCO | 2.28% (inactive)
COc1cc2ccccc2cc1C(=O)N1CCOCC1 | 0.61% (inactive)
CC(C)NC(=O)CSc1ccccc1C(=O)NCc1ccc2c(c1)OCO2 | 1.44% (inactive)
COc1ccc(C(=O)NC(=S)Nc2ccccc2N2CCN(S(C)(=O)=O)CC2)cc1OC | 0.97% (inactive)
COc1ccc2sc(-c3ccc(N(C)C)cc3)c(-c3ccc4cc[nH]c4c3)c2c1 | 22.1% (inactive)
O=[N+]([O-])c1ccc(Oc2ccc(F)cc2Br)c2ccncc12 | 15.1% (inactive)
COC(=O)c1ccc(COC(=O)CNC(=O)c2cccc(OC)c2)o1 | 0.14% (inactive)
Cc1cccc(OCC(O)CN2CCN(CCN3C(=O)c4cccc5cccc(c45)C3=O)CC2)c1C (centres undefined) | 1.57% (inactive)
Cc1ccc2[nH]c(=O)c(CN(CC3COCCO3)C(=O)Nc3ccccc3C)cc2c1 (centres undefined) | 9.5% (inactive)
O=C1NC(=O)C(c2ccc(Cl)cc2)N1 (centres undefined) | -2.18% (inactive)
N=c1oc2ccccc2cc1C(=O)NCc1ccccc1 | -3.55% (inactive)
CCn1c(CSc2nncn2-c2ccc(OC)cc2)nc2cc(S(=O)(=O)N(C)C)ccc21 | -0.25% (inactive)
Cc1cccc2nc(CSc3nc4[nH]ncc4c(=O)n3-c3cccc(Cl)c3)cc(=O)n12 | 2.86% (inactive)
CN(C)C(=O)COC(=O)c1cccc(S(=O)(=O)N2CC3(C)CC2CC(C)(C)C3)c1 (centres undefined) | -0.48% (inactive)
Brc1ccc(Nc2c3c(nc4ncnn24)CCC3)cc1 | 104% (active)
Cc1[nH]nc(SCC(=O)NCC(C)C)c1[N+](=O)[O-] | -0.18% (inactive)
Cc1nn(-c2cc(Cl)ccc2N)c(=O)c2ccccc12 | 0.58% (inactive)
Cc1nn2c3cc(N4CCOCC4)ccc3nc2c2ccccc12 | 144% (active)
CCOc1cc(-c2cc(-c3ccc(OC)cc3)nc(N)c2C#N)ccc1O | 0.62% (inactive)
